In PubChem BioAssay AID651820 (National Center for Advancing Translational Sciences (NCATS), 2012):
Among all 340,000 compounds or so, about 12,000 (3.5%) were called active. About 18% were inconclusive and are not listed. What follows is part of a selection rich in actives, with near analogues and random picks from the rest. Unmarked numbers belong to inactive results. Calls follow the shape of the dose curve; as a rule, active = well fitted inhibition curve with a large enough effect; inconclusive = small, poorly fitted or top-dose-only effect, or another doubt; inactive = no such curve, though single readings can be large or run the other way.

Assay: qHTS Assay for Inhibitors of Hepatitis C Virus (HCV)
Conditions: Huh7.5.1 HCVcc-Cre infection, luciferase reporter, 44 h; series mostly up to 41.8 µM; activity change, negative = inhibition: at the top concentration
Excerpt: Hepatitis C virus (HCV) infects about 200 million people in the world. Many infected people progress to chronic liver disease including cirrhosis with a risk of developing liver cancer. To date, there is no effective vaccine for hepatitis C. Current therapy based on interferon is only effective in about half of the patients and is associated with significant adverse effects. The fraction of people with HCV who can complete a successful treatment is estimated to be no more than 10 percent. Recent development of direct-acting antivirals against HCV, such as protease and polymerase inhibitors, is promising but still requires combination with peginterferon and ribavirin for maximal efficacy. In addition, these agents are associated with high rate of resistance and many have significant side effects. Due to the lack of a culture system for infectious HCV, the search for new HCV drugs has been greatly hampered. […] High-throughput screening (HTS) with an infectious HCV system would cover the complete spectrum of potentially druggable targets in all stages of HCV lifecycle, and would have more biological relevance than other cell-based assays. Moreover, targeting several key processes in the viral life cycle may not only increase antiviral efficacy; more importantly, it may also reduce the capacity of the virus to develop resistance to the compound. The goal of this project is to identify novel HCV inhibitors as new therapies for hepatitis C, using a highly sensitive and specific assay platform which is based on a HCV infectious cell culture system established in the laboratory and adapted for high-throughput HCV drug screen. NIH Chemical Genomics Center [NCGC] NIH Molecular Libraries Probe Centers Network [MLPCN] MLPCN Grant: MH095511 Assay Submitter (PI): Jake Liang, NIDDK
The assay will start with plating 1,000 cells/well in 3 µL volume and culture for 4 h. Then 23 nL of compounds from the library collection will be added to each well, followed by adding 2.5 µL of HCVcc-Cre virus (~ 0.5 moi) and further cultured for 44 h before the luciferase assay. A volume of 4.5 µL luciferase substrates will be added to each well and the plates will be incubated at room temperature for 15 min. and then read for 15 sec. for the luciferase activity
% is scaled to controls: 0 for no effect and ±100 for the full control effect.

| Structure (SMILES) | activity change, negative = inhibition | Potency |
| --- | --- | --- |
| Cc1cc(C)cc(OCC(=O)OCC(=O)NC2CCCC2)c1 | 21.1% |  |
| CCC(C)N(C(=O)Cn1nc(C)c([N+](=O)[O-])c1C)C1CCS(=O)(=O)C1 (centres undefined) | 35.7% |  |
| COc1cc(OC)cc(C(=O)NCC(=O)OCc2csc(-c3ccccc3)n2)c1 | -13.4% |  |
| Cc1ccc(S(=O)(=O)N2CCOCC2)cc1NC(=O)COC(=O)c1cnccn1 | 0.865% |  |
| Cc1ccc(C)c(N2CCN(C(=O)CCc3nc4ccccc4[nH]3)CC2)c1 | 3.71% [at 8.37 µM] |  |
| CC1C(C)N(C(=O)CCl)c2ccccc2N1C(=O)CCl (centres undefined) |  | 4.47 µM (active) |
| Cc1ccc2nc(-c3ccncc3)cc(C(=O)Nc3ccc(OC(F)F)cc3)c2c1 |  | 8.91 µM (active) |
| O=C(COC(=O)/C=C/c1cccc(Cl)c1)NCc1cccs1 | 17.5% |  |
| CCOc1ccc(C(=O)Nc2cc(OC)ccc2OC)cc1 |  | 8.91 µM (active) |
| O=c1c2ccccc2nc2n1C(CSCc1cccc(C(F)(F)F)c1)CS2 (centres undefined) |  | 10 µM (active) |
| O=C(c1ccc2c(c1)N(Cc1ccc(F)cc1)C(=O)CS2)N1CCOCC1 | 14.1% |  |
| O=C(O)C1C2C=CC(O2)C1C(=O)Nc1ccccn1 (centres undefined) | 21% |  |
| CCC(=O)c1cn(CCOc2ccccc2OC)c2ccccc12 |  | 8.91 µM (active) |
| O=C(O)c1ccccc1-c1ccccc1C(=O)Nc1nccs1 | 7.11% |  |
| COC1=CC(=O)OC(c2ccc(OC)cc2)C1 (centres undefined) | 1.66% |  |
| COc1ccccc1C(=O)Nc1ccc(C)c(S(=O)(=O)N2CCCCC2)c1 |  | 7.08 µM (active) |
| NC(=O)C1(Nc2ccc([N+](=O)[O-])cc2)CCCC1 | -3% |  |
| O=C(C1CCCO1)N1CCN(C(=S)Nc2cccc(Cl)c2)CC1 (centres undefined) | 14.7% |  |
| COc1ccc(-n2nc(C(=O)NCC(=O)N3CCN(c4ccccc4OC)CC3)c3ccccc3c2=O)c(OC)c1 | -14% |  |
| CCOc1cc(C(=O)Nc2ccc(S(=O)(=O)Nc3cnc4ccccc4n3)cc2)cc(OCC)c1OCC | 2.89% |  |
| CCOc1ccc2ccccc2c1/C=N/NC(=O)c1c(C)cc(C)[nH]c1=O | -20.3% |  |
| O=C(CSc1nccn1-c1cccc(F)c1)NC1CCCC1 | -6.21% |  |
| CCC1Nc2ncnc(N3CCN(c4ccccc4)CC3)c2N(Cc2ccc(Cl)cc2)C1=O (centres undefined) | -52.3% |  |
| CCCCC/C=C/C1=CC(=O)C[C@H](c2ccc(Cl)cc2)C1 | -4.66% |  |
| CCCOC(=O)c1[nH]c2c(c1C)C(=O)CC(c1cc(OC)c(OC)c(OC)c1)C2 (centres undefined) |  | 4.47 µM (active) |

| Structure (SMILES) | activity change, negative = inhibition | Potency |
| --- | --- | --- |
| C=CCNC(=O)/C(=C\c1cccc([N+](=O)[O-])c1)NC(=O)c1ccccc1 | -1.28% |  |
| CC1CC(=NNC(=O)C2COc3ccccc3O2)CC(C)(C)C1 (centres undefined) | -16.6% |  |
| COc1ccccc1CCC(=O)NNC(=O)c1ccncc1 | 0.729% |  |
| CC1=CC(=NNS(=O)(=O)c2ccc([N+](=O)[O-])cc2)CC(C)(C)C1 | 2.6% |  |
| N=C1c2ccccc2-c2ccccc21 | 8.98% |  |
| CCCCOC(=O)Cn1c(=O)n(CC(=O)OCCCC)c2cc(C)ccc21 | 12.5% |  |
| COC(=O)Cc1nc2c(N)nc(N)nc2[nH]c1=O | 5.65% |  |
| CSCCC1NC(=O)N(CC(=O)Nc2cccc(S(=O)(=O)N3CCCCCC3)c2)C1=O (centres undefined) |  | 11.2 µM (active) |
| COc1ccc(C(=O)OCC(=O)c2ccc(Cl)s2)c(OC)c1OC |  | 2.51 µM (active) |
| Cn1nc(-c2ccccc2)c2cc([N+](=O)[O-])ccc21 |  | 12.6 µM (active) |
| CC(=O)Nc1ccc(NC(=O)COc2ncnc3ccccc23)cc1 | 25.3% |  |
| CCn1c(=S)[nH]c2cc(S(=O)(=O)N3CCOCC3)ccc21 | 7.96% |  |
| O=[N+]([O-])c1cc(C(F)(F)F)ccc1NCCc1ccncc1 | -0.741% |  |
| CC(C)(C)C(=O)COC(=O)c1cc(S(=O)(=O)N2CCCCC2)ccc1N1CCOCC1 | -3.73% |  |
| C[C@H](OC(=O)n1ccnc1)[C@@H]1O[C@@]2(C)CCC[C@@H]1O2 | 4.05% |  |
| NC(=O)c1ccsc1NC(=O)COC(=O)COc1ccc(C=O)cc1 | -1.1% |  |
| COc1ccc(OCCCON2C(=O)c3ccccc3C2=O)cc1 | 5.92% |  |
| CC[C@]1(C(=O)OC)[C@H]2C(=O)N(Cc3ccccc3)C(=O)[C@H]2[C@H]2CN=C(SCc3ccc(C#N)cc3)N21 | -29.6% [at 8.37 µM] |  |
| O=C(CCc1ccccc1Cl)Nc1ccc(S(=O)(=O)Nc2nccs2)cc1 | 1.35% |  |
| CN(C(=O)c1cccc(NC(=O)Cc2ccc(NC(=O)C3CCN(C(=O)C4CCCCC4)CC3)cc2)c1)C1CCC1 | -11.4% [at 8.37 µM] |  |
| C[C@@H]1C[C@@H]2O[C@H]2/C=C\C=C\C(=O)Cc2c(Cl)c(O)cc(O)c2C(=O)O1 |  | 3.16 µM (active) |
| COc1ccc(OCc2cccc(C(=O)N3CCCC3)c2)cc1 | -19.1% |  |
| COc1ccc2c(C)cc3nnnn3c2c1 | -4.35% |  |
| CCCCN(C(=O)c1cccc(N2C(=O)c3ccccc3C2=O)c1)c1c(N)n(CCCC)c(=O)[nH]c1=O | 16.2% |  |
| Cc1nn(-c2ccc([N+](=O)[O-])cc2)c(N)c1-c1ccccc1 | -16.2% |  |

| Structure (SMILES) | activity change, negative = inhibition | Potency |
| --- | --- | --- |
| C#CCOCCOCCOCCNc1nc(N2CCN(C(=O)Cn3cc(CCO)nn3)CC2)nc(N2CCN(C(=O)[C@H](CCCCN)n3cc(CCCC)nn3)CC2)n1 | -0.907% [at 8.37 µM] |  |
| Fc1ccccc1COc1cccc2cccnc12 | -5.88% |  |
| O=C(CCNS(=O)(=O)c1ccc(Br)cc1)NCC1CCCO1 (centres undefined) | 9.8% |  |
| CC(C)Cc1nnc(N)s1 | 35.4% |  |
| Cc1ccc(C2(C)NC(=O)N(CC(=O)N3CC(=O)Nc4ccccc43)C2=O)cc1 (centres undefined) | 13.9% |  |
| O=C(OCCN1C(=O)c2ccccc2C1=O)[C@@H]1CC(O)CN1S(=O)(=O)c1ccccc1[N+](=O)[O-] (some centres undefined) | -3.9% |  |
| O=C(CNC(=O)c1ccco1)NNC(=O)c1ccc(Br)cc1 | 20.7% |  |
| CC(C)(CCl)C(=O)Nc1ccc(Sc2ccc(F)cc2)cc1 | -12.8% |  |
| COc1ccc(CC(=O)N/N=C(\C)c2ccccn2)cc1 | -28.1% |  |
| Cc1ccc(C)c(OCC(=O)N2CCN(C(=O)c3ccco3)CC2)c1 | -2.2% |  |
| O=c1[nH]c(CN2CCOCC2)nc2cc(Cl)ccc12 | 3.38% |  |
| COc1ccccc1OCCn1c(SCC(N)=O)nc2ccccc21 | 7.46% |  |
| Cc1cccc(C(=O)NCCCN(C)CCCNC(=O)c2cccc(C)c2)c1 | -16.5% |  |
| O=C(NCC1CCCO1)c1ccc(S(=O)(=O)Nc2ccc(F)cc2)cc1 (centres undefined) | 9.57% |  |
| CC(=O)N1c2ccc(S(=O)(=O)N3CCCC(C(=O)Nc4cccc(Cl)c4)C3)cc2CC1C (centres undefined) |  | 5.62 µM (active) |
| Cn1nnnc1SCC(=O)Nc1cccc(S(=O)(=O)N2CCCCC2)c1 | 8.59% |  |
| O=C(Cc1ccc(NC(=O)C2CCCN(C(=O)CCc3ccccc3)C2)cc1)Nc1ccc(C(=O)N2CCOCC2)cc1 (centres undefined) | -13.7% [at 8.37 µM] |  |
| Cc1ccccc1-n1nnc2c(=O)oc3ccccc3c21 |  | 35.5 µM (active) |
| COc1ccccc1NC1=NC2(CCCC2)N=C(N)N1 | 8.21% |  |
| O=C(CSc1nnc(COc2ccc(Cl)cc2)n1Cc1ccco1)N1CCNC1=O | 0.329% |  |
| COc1ccc(NS(=O)(=O)c2ccc(C)c(C(=O)NCC(c3cccs3)N3CCOCC3)c2)cc1 (centres undefined) | 8.78% |  |
| O=C(OCC(=O)N1CCCC1)c1ccc(Cl)nc1 | 0.0144% |  |
| COc1ccccc1OCCNc1cc(N2CCOCC2)ccc1[N+](=O)[O-] |  | 14.1 µM (active) |
| COc1cccc2sc(N(CCCN(C)C)C(=O)CCS(=O)(=O)c3ccccc3)nc12 | 17.2% |  |
| O=C(Nc1cc2c3c(c1)CC(=O)N3CCC2)c1ccccc1F | -15% |  |

| Structure (SMILES) | activity change, negative = inhibition | Potency |
| --- | --- | --- |
| CC(=O)CC(CC(=O)NC1CCCCC1)c1ccccc1 (centres undefined) | 4.7% |  |
| COc1ccc(C)cc1NC(=O)CSc1cccc[n+]1[O-] | 20.4% |  |
| O=C(CSc1ccccc1)Nc1cccc(S(=O)(=O)N2CCOCC2)c1 | -12.6% |  |
| Cc1ccc2nc(-c3ccccn3)cc(C(=O)Nc3ccc4c(c3)OCO4)c2c1 | -30% |  |
| CCCc1cc(=O)[nH]c2nnc(SCC(=O)Nc3nnc(SCC)s3)n12 | 13.1% |  |
| CN(Cc1cccnc1)C(=O)c1cc(COc2ccc3ncccc3c2)on1 |  | 3.98 µM (active) |
| CC(C)c1ccc(S(=O)(=O)N2CCN(C(C)C(=O)NC3CCCC3)CC2)cc1 (centres undefined) | -12.7% |  |
| CCOC(=O)N1CCN(C(=O)c2ccc3c(c2)N(Cc2ccc(C)cc2)CCS3)CC1 |  | 12.6 µM (active) |
| CCOC(=O)CC1(NC(=O)c2cc(COc3cncc(Cl)c3)on2)CCCCC1 |  | 10 µM (active) |
| Cc1ccc(Nc2nc(-c3sc(NC(=O)c4ccccc4)nc3C)cs2)cc1 | -15.4% |  |
| Cn1cccc1C(=O)Nc1nccs1 | -12.1% |  |
| CC1CCCCC1NC(=O)/C(C#N)=C/C=C/c1ccccc1[N+](=O)[O-] (centres undefined) |  | 11.2 µM (active) |
| CC(C)(C)n1nnnc1C(c1ccc(F)cc1)N1CCN(Cc2ccc3c(c2)OCO3)CC1 (centres undefined) | -0.102% |  |
| COc1cc(C2C(C(=O)c3cccs3)=C(O)C(=O)N2CCN2CCOCC2)ccc1OCCC(C)C (centres undefined) | 3.65% |  |
| COc1ccc(C(C(=O)NC2CCCCC2)N(C(=O)CCl)c2ccccc2Cl)cc1 (centres undefined) |  | 2.82 µM (active) |
| CC(C(=O)Nc1ccc(S(=O)(=O)N2CCCC2)cc1)N(C)Cc1ccc(F)cc1 (centres undefined) | -4.33% |  |
| O=C(Nc1cccc(S(=O)(=O)NC2=NCCC2)c1)c1ccc(F)cc1F | -7.06% |  |
| Cc1ccc(-c2nc(CS(=O)CC(=O)NC3CCCC3)c(C)o2)cc1 (centres undefined) | -19.2% |  |
| O=C(Cc1ccccc1)NNC(=O)C1CCN(c2ncccn2)CC1 | -20.5% |  |
| CC(NC(=O)c1ccccc1)C(=O)OCC(=O)Nc1cccc(S(=O)(=O)N2CCCC2)c1 (centres undefined) | 11.6% |  |
| C(#CCN1CCOCC1)CCCN1CCOCC1 | 2.92% |  |
| Cc1ccccc1OCC(O)CN1CCN(c2ccccn2)CC1 (centres undefined) | 1.82% |  |
| COc1ccccc1N1CCN(C(=O)c2ccc(Cl)c(S(=O)(=O)N3CCCC3)c2)CC1 |  | 11.2 µM (active) |
| O=C1c2ccccc2C(=O)N1CCC#Cc1ccc2cc(C3(O)CCCCC3)oc(=O)c2c1 | -24.6% |  |
